Screening data (PubChem)
FLuc counter – inhibits or activates purified firefly luciferase, miR-21 counter-screen. P08659. Potency, µM (top dose mostly 57.5 µM), most hits filed as inhibitors. AID 588342. actives 6.9% (n = 360,000). purified FLuc, Km substrates, luminescence inhibition; further: nearly all actives have a fitted effect of over 55% in size
Target sequence (P08659 whole entry, looked up): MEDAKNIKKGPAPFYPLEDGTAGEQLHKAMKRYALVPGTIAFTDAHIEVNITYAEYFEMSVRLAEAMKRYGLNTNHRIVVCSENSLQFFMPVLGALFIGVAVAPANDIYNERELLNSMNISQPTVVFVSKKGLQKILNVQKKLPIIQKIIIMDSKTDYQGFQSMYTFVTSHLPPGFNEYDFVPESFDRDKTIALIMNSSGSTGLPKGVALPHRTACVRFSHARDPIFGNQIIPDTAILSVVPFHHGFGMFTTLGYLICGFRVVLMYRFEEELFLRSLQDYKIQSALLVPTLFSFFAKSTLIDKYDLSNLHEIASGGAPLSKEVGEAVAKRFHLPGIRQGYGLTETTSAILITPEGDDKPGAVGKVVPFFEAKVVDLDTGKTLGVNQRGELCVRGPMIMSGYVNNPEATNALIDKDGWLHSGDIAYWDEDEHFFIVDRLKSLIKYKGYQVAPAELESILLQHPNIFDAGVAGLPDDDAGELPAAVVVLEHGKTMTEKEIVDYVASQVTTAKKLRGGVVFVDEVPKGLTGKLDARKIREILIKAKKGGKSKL
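Purified P. pyralis luciferase, 10 nM final, with Km-level 10 uM D-luciferin and 10 uM ATP in 50 mM Tris acetate pH 7.5, 10 mM Mg acetate, 0.01% Tween-20, 0.05% BSA; 6-point qHTS titration about 60 µM downward; luminescence read.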
Rab9 prom act – activates the Rab9 promoter; Huh7 Rab9 promoter-luciferase reporter, luminescence, 24 h; Potency, µM (doses to about 9.22 µM), usual class: activators; actives 2.8% (n = 320,000); further: nearly all actives have a fitted effect of over 60% in size
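Cells were plated at 1500 per well in reduced-serum medium with 10% FBS and left 2 h. Compound in DMSO was then added for 24 h at 37 °C. Reporter signal was read by luminescence after 10 min with luciferase detection reagent.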
Luc counter – Kinase-Glo luciferase inhibition (counter-screen); Q27757; Kinase-Glo luciferase, ATP luminescence, 8 min; Potency, µM (highest dose often 38.3 µM), actives largely listed as inhibitors; actives 0.28% (n = 200,000); AID 1379; further: nearly all actives have a fitted effect of over 60% in size
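Inhibition of Kinase-Glo luciferase light generation was assessed at 10 uM ATP in pH 7.2 imidazole buffer, with luminescence measured after eight minutes at ambient temperature.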
SMN2 splice up – increases expression of the SMN2 splice variant; HEK293 SMN2-luciferase splicing reporter, luminescence, 30-36 h; Potency, µM (titrated, usually from 46.1 µM), usual class: activators; actives 2.8% (n = 210,000); AID 1458; further: nearly all actives have a fitted effect of over 55% in size
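HEK293 cells carry an SMN2 […]–luciferase reporter in which exon 7 inclusion puts luciferase in frame. Cells were plated 10-12 h before compound addition, then incubated 30-36 h at 37C. ONE-Glo luminescence was read; sodium butyrate at 4.5 mM final served as control.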
ELG1 genotoxic – induces genotoxicity in HEK293T cells with luciferase-tagged ELG1; HEK293T ELG1-luciferase reporter, luminescence, 16 h; Potency, µM (titrated, usually from 46 µM), actives largely listed as activators; actives 1.3% (n = 330,000); AID 504466; further: nearly all actives have a fitted effect of over 60% in size
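Reporter readout depends on ELG1 protein level, which increases with genetic stress. After 16 hr compound exposure at 37 °C, luciferase activity was quantified using ONE-Glo.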
NPC1 promoter act – activates the NPC1 promoter | Huh7 NPC1 promoter luciferase reporter, 24 h | Potency, µM (highest dose often 9.22 µM), hits mostly activators | actives 2.4% (n = 320,000) | AID 485313; further: nearly all actives have a fitted effect of over 60% in size
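Luciferase expression driven by the NPC1 promoter was measured in stably transfected Huh7 cells after a 24 h compound incubation, using a luciferase reagent and a luminescence read.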
Large screens that a line does not name were inactive. Hits are enriched below; roughly 7.3% of the tested compounds scored in any of these assays. The call rests on the fitted dose curve; in most records, active means well fitted curve in the direction sought with a large enough effect; inconclusive means small, poorly fitted or top-dose-only effect, or another doubt; inactive means no such curve, though single readings can be large; an effect the other way counts as inactive or inconclusive.

Cc1cc2cc(OCc3ccccc3)ccc2n1C	FLuc counter 5.4µM, Rab9 prom act 3.2µM, ELG1 genotoxic inconclusive, NPC1 promoter act 2µM (no result: Luc counter, SMN2 splice up)
O=C(O)CCCC(=O)Nc1ccc(N2CCCC2)cc1	FLuc counter 15µM
COc1ccccc1N1CCN(C(=O)c2ccc3c(c2)N(Cc2ccccc2)C(=O)c2ccccc2S3(=O)=O)CC1	none (no result: Rab9 prom act, Luc counter, ELG1 genotoxic, NPC1 promoter act)
CCC(=O)Nc1ccc(-c2nnc(SCc3ccc(C(=O)Nc4nccs4)cc3)n2CC)cc1	FLuc counter 11µM (no result: Rab9 prom act)
O=C(COc1ccc2ccccc2c1Br)NC(=S)Nc1cccc(CO)c1	FLuc counter 8.49µM, Rab9 prom act inconclusive, SMN2 splice up inconclusive, ELG1 genotoxic 20.6µM, NPC1 promoter act inconclusive
CCCC(=O)Nc1ccc(N2CCCCC2)cc1	FLuc counter inconclusive, Rab9 prom act inconclusive, SMN2 splice up inconclusive, ELG1 genotoxic inconclusive, NPC1 promoter act inconclusive
O=C(Nc1cccs1)Nc1ccc(F)cc1F	FLuc counter inconclusive, Rab9 prom act inconclusive
COc1ccc(-c2ccc(SCC(=O)NC3CCCC3)nn2)cc1OC	FLuc counter 15µM (no result: Luc counter, SMN2 splice up)
Cc1nn2c(=O)c3c4c(sc3nc2n1-c1ccccc1)COC(C)(C)C4	none (no result: Luc counter, SMN2 splice up)
CN1/C(=C\C(=O)c2cccs2)Sc2ccccc21	FLuc counter 1.5µM, Rab9 prom act 3.5µM, ELG1 genotoxic inconclusive, NPC1 promoter act inconclusive (no result: Luc counter, SMN2 splice up)
COC(=O)C1CCN(CC(=O)Nc2ccc3c(c2)OCCO3)CC1	none (no result: FLuc counter, Rab9 prom act, Luc counter, SMN2 splice up, NPC1 promoter act)
Cc1ccn2c(NC(=O)c3cccs3)c(-c3ccccc3)nc2c1	FLuc counter inconclusive
O=C(Nc1ccc2[nH]ccc2c1)c1ccc(F)cc1	FLuc counter 1.51µM, Rab9 prom act 0.501µM, ELG1 genotoxic inconclusive, NPC1 promoter act 0.398µM (no result: Luc counter, SMN2 splice up)
CCc1ccc(-n2c(=O)c3sc4ccccc4c3n(CC(=O)N(CC)Cc3ccccc3)c2=O)cc1	none (no result: Rab9 prom act, Luc counter, ELG1 genotoxic, NPC1 promoter act)
CN1CCN(C(=O)Cn2c(-c3cccs3)cc3ccccc32)CC1	none (no result: Rab9 prom act, Luc counter, SMN2 splice up, ELG1 genotoxic, NPC1 promoter act)
c1ccc(CCNc2nc(-c3cccnc3)cs2)cc1	FLuc counter 15µM, Rab9 prom act inconclusive, SMN2 splice up inconclusive, ELG1 genotoxic inconclusive, NPC1 promoter act inconclusive
N#CC(c1ccccc1O)N1N=C(c2ccccc2)CC1c1ccccc1 (stereo unspecified)	FLuc counter 9.53µM, Rab9 prom act inconclusive, ELG1 genotoxic inconclusive (no result: Luc counter, SMN2 splice up)
Nc1ccc2nc(-c3ccc(N)c(Cl)c3)[nH]c2c1	FLuc counter 6.01µM, Rab9 prom act 2.82µM, SMN2 splice up inconclusive, ELG1 genotoxic inconclusive, NPC1 promoter act inconclusive
COc1ccccc1Nc1nc(-c2cccs2)cs1	FLuc counter 4.8µM, Rab9 prom act inconclusive, SMN2 splice up 11µM, ELG1 genotoxic inconclusive
CC(C)c1ccc(/C=C/C(=O)O)cc1	FLuc counter 19µM (no result: Luc counter, SMN2 splice up)
Cc1cccc(-n2ncc3c(Nc4ccc(Oc5ccc(Cl)cc5)cc4)ncnc32)c1	none (no result: Rab9 prom act, Luc counter, SMN2 splice up, ELG1 genotoxic, NPC1 promoter act)
c1ccc(COc2ccc(Oc3nc(N4CCCCC4)nc(N4CCOCC4)n3)nn2)cc1	SMN2 splice up 22µM
O=C(CC1NCCNC1=O)Nc1ccccc1F (stereo unspecified)	none (no result: Rab9 prom act, Luc counter, ELG1 genotoxic, NPC1 promoter act)
Cc1ccsc1CN(C)C(=O)C1CCC(=O)N(CCc2cccc(F)c2)C1 (stereo unspecified)	FLuc counter 15µM, ELG1 genotoxic inconclusive, NPC1 promoter act inconclusive (no result: Luc counter, SMN2 splice up)
CSc1nc(N)nc(-c2cccs2)c1C#N	FLuc counter inconclusive
CN(C)c1ccc(-c2nnc(-c3ccccc3F)o2)cc1	FLuc counter 1.2µM, Rab9 prom act 0.447µM, ELG1 genotoxic inconclusive, NPC1 promoter act 0.355µM (no result: Luc counter, SMN2 splice up)
Fc1ccc(CNc2nc(-c3ccc(Cl)cc3)cc(C(F)(F)F)n2)cc1	none (no result: Rab9 prom act, Luc counter, ELG1 genotoxic, NPC1 promoter act)
COC(=O)N1C2CC3(C)C=C(C)OC1(C)C3c1ccccc12 (stereo unspecified)	none (no result: FLuc counter, Rab9 prom act, ELG1 genotoxic, NPC1 promoter act)
Nc1c(N)c2ccccc2oc1=O	none
